This is an account of results in PubChem BioAssay (NCATS).

Structures are written as SMILES. Inconclusive results are not listed. Activity calls are given as the source filed them. Unless noted, calls come from the whole dose curve; as a rule, active = well fitted curve in the direction sought with a large enough effect; inconclusive = small, poorly fitted or top-dose-only effect, or another doubt; inactive = no such curve, though single readings can be large; an effect the other way counts as inactive or inconclusive.

The nature of assay [1]: AP1 Signaling Pathway (AID 357; active = well fitted curve in either direction with a large enough effect, not every such curve was filed as active;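 note: ME-180 reporter cells stimulated with EGF at its EC50 level; % is set by controls: 0 for no effect and ±100 for the full control effect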). Summed up:
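Read-out was the 460nm/530nm emission ratio (excitation 405nm) after CCF4 loading for 2.5 hours at room temperature. Cells carried an AP-1-driven beta-lactamase reporter, were stimulated with EC50 EGF plus compound for 5 hours, and AC50 values came from titrations.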

The nature of assay [2]: NFAT Signaling Pathway (AID 444; active = well fitted curve in either direction with a large enough effect, not every such curve was filed as active;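 note: carbachol stimulus at about its EC50 of 1 µM final; % is set by controls: 0 for no effect and ±100 for the full control effect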). As to conditions: Jurkat NFAT-bla M1, carbachol, beta-lactamase ratio, 5 h; at 17.2 µM (top of the series) unless noted. The method in brief: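 Jurkat cells carrying an NFAT-driven β-lactamase reporter and co-transfected muscarinic M1 receptor were treated with compound plus carbachol (1 uM final, an EC50 level) for 5 h at 37 °C. CCF4 loading followed for 1 h at RT; 460/530 nm ratio gave %activity.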

The target in assay [3] is Glucocorticoid receptor (Homo sapiens) (UniProt P04150). Put plainly: GR-EFC Redistribution (AID 451; calls by dose curve; note: potency is the fitted concentration of half-maximal effect). As to conditions: CHO-K1 GR-EFC translocation, beta-gal luminescence, 2 h. The method in brief: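 CHO-K1 cells stably expressing nuclear-localized β-gal enzyme acceptor and GR fused C-terminally to the enzyme donor fragment; ligand-driven nuclear translocation restores β-gal by complementation. Compounds titrated up to 46 uM final, 2 h at 37 °C; luminescence read.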

Assay [4] has as its target Mitogen-activated protein kinase 10 (Mus musculus) (UniProt Q61831). Put plainly: JNK3 AlphaScreen Assay (AID 530; active = well fitted curve in either direction with a large enough effect, not every such curve was filed as active;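 note: kinase came from lysate of stimulated human HepG2 cells; signal reports phosphorylation of biotinylated GST-cJun 1-79 at Ser73 with 10 µM ATP; % is set by controls: 0 for no effect and ±100 for the full control effect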). The method in brief: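 JNK3 came from HepG2 lysates pre-activated with IL-1beta and TNF-alpha and phosphorylated biotinylated GST-cJun (1-79) at 10 uM ATP, pH 7.6, room temperature. Compounds were titrated. AlphaScreen signal used anti-phospho-cJun (Ser73) antibody.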

The target in assay [5] is 3',5'-cyclic-AMP phosphodiesterase 4B (Homo sapiens) (UniProt Q07343). Put plainly: qHTS Assay for Inhibitors of PDE-IV (AID 607; active = well fitted activation curve with a large enough effect in the main read-out, with a control signal flat, not every such curve was filed as active; note: % of control where 0% means no effect). Summed up:
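HEK293 ACTOne cells with CNG channel (1000/well), endogenous PDE4; membrane potential dye, compounds up to 22.9 uM final. Fluorescence Ex 535/Em 590; RO 20-1724 (100 uM final) as reference.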
A general note: Quantitative high-throughput screening tests each substance at several concentrations.

The nature of assay [6]: qHTS Assay for Lipid Storage Modulators (AID 1519; calls by dose curve). As to conditions: Drosophila S3 cells, BODIPY lipid droplet/cell ratio, laser cytometry, cells loaded with oleic acid; for activity change, negative = inhibition: at 25.7 µM (top of the series). Summed up:
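Cells seeded at 5,000 per well were treated with compounds over a concentration series and loaded with oleic acid (400 uM, as added). Lipid droplet fluorescence (488 nm excitation, 500-530 nm channel) was read by laser-scanning cytometry and normalized to 20 uM Triacsin C.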

In assay [7] the target is ATP-dependent 6-phosphofructokinase (Trypanosoma brucei brucei) (UniProt O15648). Put plainly: qHTS Assay to Find Inhibitors of T. brucei phosphofructokinase: hit validation (AID 492961).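 Note: luminescence reports ADP formed as PFK phosphorylates fructose-6-phosphate with ATP; % is set by controls: 0 for no effect and ±100 for the full control effect.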 Summed up: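 PFK 1.25 nM, F6P 0.5 mM, ATP 0.1 mM, MgCl2 5 mM, 0.1 M TEA pH 8.0, Tween20 0.01%, BSA 0.1%; 45 min RT. ADP-Glo two-step detection, luminescence. qHTS titration; curve fitting with curve-class categorization.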

Assay [8] deals with Ubiquitin carboxyl-terminal hydrolase 1 (Homo sapiens) (UniProt O94782). Put plainly: Inhibitors of USP1/UAF1: Pilot qHTS (AID 504865).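 Note: rhodamine fluorescence freed from ubiquitin-rhodamine substrate followed over time; top concentration of the series differs between compounds; % is set by controls: 0 for no effect and ±100 for the full control effect; nearly all actives have a fitted effect of over 35% in size.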 The method in brief:
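USP1/UAF1 complex at 1 nM preincubated 15 min at room temperature with compound, then Ub-Rho substrate added at 150 nM final. Fluorescence (480/540 nm) read kinetically in 50 mM HEPES pH 7.8, 0.5 mM EDTA, 1 mM TCEP, 0.1 mg/ml BSA, 0.01% Tween-20.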

The target of assay [9] is Luciferin 4-monooxygenase (Photinus pyralis) (UniProt P08659). Put plainly: Biochemical firefly luciferase enzyme assay for NPC (AID 624030).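 Note: purified P. pyralis luciferase at 10 nM with luciferin and ATP substrate; 0% = DMSO and -100% = full luciferase inhibition by PTC124 control; nearly all actives have a fitted effect of over 70% in size.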 Summed up:
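Counter-screen for direct inhibition of the luciferase enzyme by approved-drug library compounds, run at 10 nM enzyme in 50 mM Tris acetate (final). Luminescence was read within 5 min of enzyme-buffer addition and normalized to PTC124 versus DMSO (0%).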

Assay [10] can be described thus: qHTS profiling for inhibitors of Plasmodium falciparum proliferation (AID 504749).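 For activity, negative = inhibition: 0% = DMSO vehicle and full inhibition = artemisinin control.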 Note: nearly all actives have a fitted effect of over 60% in size. Note: potency is the fitted concentration of half-maximal effect. As to conditions: P. falciparum in erythrocytes, SYBR Green DNA, 72 h, at 12.8 µM (top of the series). The method in brief:
(§1)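 P. falciparum-infected erythrocytes (0.3% parasitemia, 2.5% hematocrit final) were exposed to compounds for 72 h at 37 C in 5% CO2, then lysed with SYBR Green buffer overnight at room temperature; parasite DNA fluorescence was normalized to artemisinin and DMSO controls.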

The next assay relates to C2A. Described as above. As to conditions: P. falciparum in erythrocytes, SYBR Green DNA, 72 h; series mostly up to 12.8 µM. The method in brief:
as §1

The test system of another assay is CP217. Described as above. As to conditions: P. falciparum in erythrocytes, SYBR Green DNA, 72 h; series mostly up to 12.8 µM. The method in brief: as §1
For the next assay, the system named is CP238. Described as above. As to conditions: P. falciparum in erythrocytes, SYBR Green DNA, 72 h; series mostly up to 12.8 µM. The method in brief:
as §1

The subject of the next assay is CP250. The assay is described as above. As to conditions: P. falciparum in erythrocytes, SYBR Green DNA, 72 h; series mostly up to 12.8 µM. The method in brief:
as §1

For a further assay, the system named is CP252. The description is as above. As to conditions: P. falciparum in erythrocytes, SYBR Green DNA, 72 h; series mostly up to 12.8 µM. Summed up: as §1
The subject of another assay is FAB9. Described as above. As to conditions: P. falciparum in erythrocytes, SYBR Green DNA, 72 h; series mostly up to 12.8 µM. The method in brief: as §1
The test system of the next assay is HB3. The description is as above. As to conditions: P. falciparum in erythrocytes, SYBR Green DNA, 72 h; series mostly up to 12.8 µM. The method in brief: as §1
In a further assay the test system is SC27B. Described as above. As to conditions: P. falciparum in erythrocytes, SYBR Green DNA, 72 h; series mostly up to 12.8 µM. The method in brief: as §1
The nature of assay [11]: Stat Signaling Pathway (AID 446; active = well fitted curve in either direction with a large enough effect, not every such curve was filed as active). Summed up:
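ME-180 cells carrying a SIE-driven beta-lactamase reporter are stimulated with 40 pM IL-6 for 5 h at 37C in the presence of compound. The 460/530 nm FRET substrate ratio is read after 2.5 h at RT. Data are normalised to 300 pM IL-6 and to 125 nM JAK inhibitor controls.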

Assay [12] has as its target Glucocorticoid receptor (Homo sapiens) (UniProt P04150). Put plainly: GR-GFP Redistribution (AID 450;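 active = compounds whose dose series gives a full or clear partial fitted curve of increased nuclear translocation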; note: potency is the fitted concentration of half-maximal effect). As to conditions: U2OS GR-GFP nuclear translocation, laser cytometry, 2 h.
Setting [13] is: measured here: cell count channel max response.
Where [14] appears, read: measured here: lipid channel max response.

Chain of ATP-dependent 6-phosphofructokinase (Trypanosoma brucei brucei) (O15648 whole entry, looked up): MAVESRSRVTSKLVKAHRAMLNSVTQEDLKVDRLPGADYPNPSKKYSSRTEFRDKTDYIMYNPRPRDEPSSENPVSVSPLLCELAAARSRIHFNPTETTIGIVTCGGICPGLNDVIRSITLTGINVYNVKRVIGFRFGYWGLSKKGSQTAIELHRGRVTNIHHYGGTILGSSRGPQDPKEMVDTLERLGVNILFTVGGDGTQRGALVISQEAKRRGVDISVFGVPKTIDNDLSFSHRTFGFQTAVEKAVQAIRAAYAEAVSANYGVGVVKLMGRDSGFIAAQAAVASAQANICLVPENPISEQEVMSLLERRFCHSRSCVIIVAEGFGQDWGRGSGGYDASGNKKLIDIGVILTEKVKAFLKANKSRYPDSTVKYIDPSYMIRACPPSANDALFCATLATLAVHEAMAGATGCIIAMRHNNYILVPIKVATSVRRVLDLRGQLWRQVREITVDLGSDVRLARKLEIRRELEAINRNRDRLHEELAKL
Chain of 3',5'-cyclic-AMP phosphodiesterase 4B (Homo sapiens) (Q07343 whole entry, looked up): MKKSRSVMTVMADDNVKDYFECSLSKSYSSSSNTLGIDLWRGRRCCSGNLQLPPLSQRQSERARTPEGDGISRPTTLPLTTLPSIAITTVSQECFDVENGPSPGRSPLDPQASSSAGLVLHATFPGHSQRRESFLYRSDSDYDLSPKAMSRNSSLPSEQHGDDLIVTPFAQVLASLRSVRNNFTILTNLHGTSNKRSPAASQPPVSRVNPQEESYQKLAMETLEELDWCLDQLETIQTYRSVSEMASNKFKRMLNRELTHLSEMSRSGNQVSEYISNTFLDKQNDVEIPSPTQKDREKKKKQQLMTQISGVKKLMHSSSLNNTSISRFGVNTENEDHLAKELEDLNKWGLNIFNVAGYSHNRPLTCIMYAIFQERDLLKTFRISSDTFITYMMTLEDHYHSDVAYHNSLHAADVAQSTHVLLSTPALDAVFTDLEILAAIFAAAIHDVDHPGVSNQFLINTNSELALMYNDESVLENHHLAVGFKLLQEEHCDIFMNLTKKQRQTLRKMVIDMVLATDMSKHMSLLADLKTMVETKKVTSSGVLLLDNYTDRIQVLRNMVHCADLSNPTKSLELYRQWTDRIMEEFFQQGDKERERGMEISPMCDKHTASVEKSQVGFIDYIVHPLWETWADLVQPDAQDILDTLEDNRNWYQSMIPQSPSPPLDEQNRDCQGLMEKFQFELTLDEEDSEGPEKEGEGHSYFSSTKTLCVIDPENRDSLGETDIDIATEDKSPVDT
Chain of Luciferin 4-monooxygenase (Photinus pyralis) (P08659 whole entry, looked up): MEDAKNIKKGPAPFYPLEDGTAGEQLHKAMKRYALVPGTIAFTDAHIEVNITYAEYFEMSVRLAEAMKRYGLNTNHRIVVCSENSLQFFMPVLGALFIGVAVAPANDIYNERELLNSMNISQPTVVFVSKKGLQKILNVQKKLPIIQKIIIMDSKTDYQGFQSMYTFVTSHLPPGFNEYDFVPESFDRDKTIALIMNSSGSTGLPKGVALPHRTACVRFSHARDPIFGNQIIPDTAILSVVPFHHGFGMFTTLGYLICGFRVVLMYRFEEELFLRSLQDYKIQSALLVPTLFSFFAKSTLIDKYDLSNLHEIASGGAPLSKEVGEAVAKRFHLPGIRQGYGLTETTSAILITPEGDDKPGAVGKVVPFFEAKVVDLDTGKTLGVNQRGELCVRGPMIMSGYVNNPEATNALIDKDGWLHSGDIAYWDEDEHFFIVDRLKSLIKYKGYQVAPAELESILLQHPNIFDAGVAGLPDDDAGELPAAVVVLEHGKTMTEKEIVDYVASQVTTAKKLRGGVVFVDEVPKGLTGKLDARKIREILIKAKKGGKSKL
Chain of Glucocorticoid receptor (Homo sapiens) (P04150 whole entry, looked up, the tested form may be a part): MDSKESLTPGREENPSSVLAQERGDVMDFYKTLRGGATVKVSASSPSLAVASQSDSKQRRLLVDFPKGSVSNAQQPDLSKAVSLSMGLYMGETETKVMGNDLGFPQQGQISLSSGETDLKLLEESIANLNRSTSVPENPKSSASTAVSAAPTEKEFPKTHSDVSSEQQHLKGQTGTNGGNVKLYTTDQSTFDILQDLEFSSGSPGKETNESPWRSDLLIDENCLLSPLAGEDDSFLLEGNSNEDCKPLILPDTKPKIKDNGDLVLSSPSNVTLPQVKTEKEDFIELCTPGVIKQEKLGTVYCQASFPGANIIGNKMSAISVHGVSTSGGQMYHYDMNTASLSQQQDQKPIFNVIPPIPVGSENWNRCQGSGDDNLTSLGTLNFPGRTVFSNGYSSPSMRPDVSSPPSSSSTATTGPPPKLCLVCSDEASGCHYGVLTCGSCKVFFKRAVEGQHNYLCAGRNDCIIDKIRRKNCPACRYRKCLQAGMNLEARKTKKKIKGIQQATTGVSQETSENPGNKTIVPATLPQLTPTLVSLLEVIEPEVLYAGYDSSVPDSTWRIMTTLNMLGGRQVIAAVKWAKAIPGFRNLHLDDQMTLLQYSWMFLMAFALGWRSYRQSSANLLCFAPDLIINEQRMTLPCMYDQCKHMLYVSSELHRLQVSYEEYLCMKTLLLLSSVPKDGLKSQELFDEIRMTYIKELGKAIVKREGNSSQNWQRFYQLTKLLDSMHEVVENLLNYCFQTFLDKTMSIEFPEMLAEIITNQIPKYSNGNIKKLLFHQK
Chain of Ubiquitin carboxyl-terminal hydrolase 1 (Homo sapiens) (O94782 whole entry, looked up): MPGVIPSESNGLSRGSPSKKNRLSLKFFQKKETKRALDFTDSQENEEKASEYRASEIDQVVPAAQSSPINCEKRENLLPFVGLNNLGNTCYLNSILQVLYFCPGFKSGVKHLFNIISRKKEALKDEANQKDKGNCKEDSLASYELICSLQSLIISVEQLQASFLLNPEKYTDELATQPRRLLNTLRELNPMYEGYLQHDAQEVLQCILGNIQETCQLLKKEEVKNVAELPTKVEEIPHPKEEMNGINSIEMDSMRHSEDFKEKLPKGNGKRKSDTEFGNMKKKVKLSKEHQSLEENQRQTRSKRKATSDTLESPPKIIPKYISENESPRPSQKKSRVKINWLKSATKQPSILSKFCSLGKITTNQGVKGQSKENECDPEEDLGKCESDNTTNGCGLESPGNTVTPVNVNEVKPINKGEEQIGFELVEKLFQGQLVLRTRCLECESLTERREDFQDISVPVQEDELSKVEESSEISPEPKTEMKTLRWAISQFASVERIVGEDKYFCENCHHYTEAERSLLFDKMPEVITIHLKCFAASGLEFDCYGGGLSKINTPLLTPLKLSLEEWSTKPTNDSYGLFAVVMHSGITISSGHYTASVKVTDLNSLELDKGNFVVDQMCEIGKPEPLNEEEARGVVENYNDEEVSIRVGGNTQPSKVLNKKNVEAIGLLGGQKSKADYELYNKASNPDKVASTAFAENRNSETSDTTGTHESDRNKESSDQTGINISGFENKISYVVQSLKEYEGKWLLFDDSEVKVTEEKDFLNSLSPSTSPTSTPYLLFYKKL

For `CN[C@H]1[C@@H](O)[C@@H](NC)[C@@H]2O[C@@]3(O)C(=O)C[C@@H](C)O[C@H]3O[C@H]2[C@H]1O`, the molecule was classed as inactive in assay [1], in assay [5] and in assay [7]. For the same molecule, the activity change, negative = inhibition is -11.9% (inactive) in assay [2] and 0.684% (inactive) in assay [6]. For the same molecule, the Potency in [3] is > 20.6 µM (inactive). The Potency result (in assay [4]; in assay [8]; in [9]; in the assay with C2A; in the assay on CP217; in the assay with CP238) was “inactive” each time. The Potency result with CP250, with CP252, in the assay with FAB9, in the assay on HB3 and in the assay with SC27B was “inactive” in each case. The values for the max response in [6] (setting [13]) and in [6] (setting [14]) were 1.41% and 2.93%, respectively. For the same molecule, the figures for the activity, negative = inhibition in assay [10] (parasite line A) and in assay [10] (parasite line B) were -10.3% (inactive) and -0.369% (inactive), respectively.

For the molecule `CC#C[C@@]1(O)CC[C@H]2[C@@H]3CCC4=CC(=O)CCC4=C3[C@H](c3ccc(N(C)C)cc3)C[C@]21C`, the molecule was called inactive in assay [1], in assay [11] and in assay [5]. For the same molecule, the activity change, negative = inhibition in assay [2] was 15.9% (inactive); in assay [6], 0.174% (inactive). Also, the figures for the max response in [6] (setting [13]) and in [6] (setting [14]) were -7.59% and -5.96%, respectively.

On to `CCC(=O)OCC(=O)[C@@]1(OC(=O)CC)[C@H](C)C[C@@H]2[C@@H]3[C@H]([C@@H](O)C[C@@]21C)[C@]1(C)C=CC(=O)C=C1C[C@@H]3Cl`, for which the result in [1], in assay [5] and in assay [7] was inactive. In addition, the activity change, negative = inhibition in assay [2] was 14% (inactive); in assay [6], -4.84% (inactive). Further, the Potency was 0.00423 µM (active) in assay [12] and 3.55 µM (active) with HB3. In addition, the Potency entry (in assay [4]; in [9]; in the assay with C2A; with CP252) was “inactive” throughout. For the same molecule, the max response in assay [6] (setting [13]) is -9.62%; in [6] (setting [14]) it was -12.3%.

Consider `CC(C)(C)NC(=O)[C@@H]1CC[C@@H]2[C@@H]3CC[C@@H]4NC(=O)C=C[C@@]4(C)[C@H]3CC[C@]21C`, for which the outcome in [1], in [5] and in [7] was inactive. Further, the activity change, negative = inhibition in assay [2] was 3.14% (inactive); in assay [6], -1.87% (inactive). The Potency in assay [12] and in assay [3] was > 20.6 µM (inactive) throughout. Also, the Potency result (in assay [4]; in assay [8]; in [9]; in the assay on C2A; in the assay with CP217; in the assay with CP238) was “inactive” in each case. The Potency entry in the assay with CP250, in the assay on CP252, with FAB9, in the assay with HB3 and in the assay on SC27B was “inactive” each time. Besides, the max response in assay [6] (setting [13]) is -11.6%; in [6] (setting [14]) it was -13.3%. Besides, the activity, negative = inhibition in assay [10] (parasite line A) is 6.77% (inactive); in assay [10] (parasite line B), -2.48% (inactive).

As for `CCCC(=O)Nc1ccc(OC[C@@H](O)CNC(C)C)c(C(C)=O)c1`, the call in assay [1], in assay [5] and in assay [7] was inactive. In addition, the results for the activity change, negative = inhibition in assay [2] and in assay [6] were -10.7% (inactive) and -2.69% (inactive), respectively. Besides, the Potency in assay [12] and in [3] was > 20.6 µM (inactive) throughout. The Potency result in assay [4], in assay [8] and in [9] was “inactive” throughout. Further, the max response in [6] (setting [13]) was -0.4%; in assay [6] (setting [14]), -3.96%.
